# Data taken from PubChem BioAssay (Tox21).
# Where “and” joins values, the source holds several entries; their conditions need not be identical. Equal entries are not always repeated. A number with no mark means an inactive call. Records with an inconclusive call do not appear. Entries that show only a call come without a potency. Calls of active or inactive are those of the source. Unless noted, calls come from the whole dose curve; as a rule, active = well fitted curve in the direction sought with a large enough effect in the repeat runs; inconclusive = weak or mixed curves; inactive = no such curve, though single readings can be large; an effect the other way counts as inactive or inconclusive.
# What was measured:
# [1] = target: Androgen receptor (Homo sapiens) (UniProt P10275); experiment: qHTS assay to identify small molecule antagonists of the androgen receptor (AR) signaling pathway (AID 743035; active = well fitted inhibition curve with a large enough effect in the signal ratio in the repeat runs, not every such curve was filed as active; the % refers to the signal ratio; note: potency is the fitted concentration of half-maximal effect)
# Androgen receptor (Homo sapiens), sequence (P10275 whole entry, looked up): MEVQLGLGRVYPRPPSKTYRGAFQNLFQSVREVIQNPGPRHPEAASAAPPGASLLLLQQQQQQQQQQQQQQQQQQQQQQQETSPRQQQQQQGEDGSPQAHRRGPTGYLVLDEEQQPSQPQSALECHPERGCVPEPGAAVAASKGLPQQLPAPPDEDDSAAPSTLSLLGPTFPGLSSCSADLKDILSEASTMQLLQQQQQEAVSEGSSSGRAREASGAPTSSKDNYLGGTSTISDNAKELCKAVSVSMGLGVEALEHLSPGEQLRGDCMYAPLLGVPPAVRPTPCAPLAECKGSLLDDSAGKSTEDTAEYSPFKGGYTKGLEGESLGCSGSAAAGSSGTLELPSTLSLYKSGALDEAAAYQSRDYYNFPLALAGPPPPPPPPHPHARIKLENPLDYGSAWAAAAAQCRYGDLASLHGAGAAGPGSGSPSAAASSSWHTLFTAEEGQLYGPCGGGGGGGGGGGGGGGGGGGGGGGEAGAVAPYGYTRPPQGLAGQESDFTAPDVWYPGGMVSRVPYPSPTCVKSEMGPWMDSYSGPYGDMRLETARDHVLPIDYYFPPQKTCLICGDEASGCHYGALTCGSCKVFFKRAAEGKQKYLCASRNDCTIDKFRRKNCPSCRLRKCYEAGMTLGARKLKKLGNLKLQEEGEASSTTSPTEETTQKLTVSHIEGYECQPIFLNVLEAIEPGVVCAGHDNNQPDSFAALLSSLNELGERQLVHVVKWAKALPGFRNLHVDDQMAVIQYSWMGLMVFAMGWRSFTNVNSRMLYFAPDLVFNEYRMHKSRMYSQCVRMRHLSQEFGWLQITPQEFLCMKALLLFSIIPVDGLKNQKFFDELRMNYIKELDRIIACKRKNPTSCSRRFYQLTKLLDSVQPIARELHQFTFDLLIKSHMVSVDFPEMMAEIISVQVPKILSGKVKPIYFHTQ
# In short: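 Beta-lactamase FRET read (2 h RT incubation with LiveBLAzer B/G) following 16 h of compound plus R1881 treatment of AR-UAS-bla HEK293 cells, which had been pre-incubated 4 h at 37C.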
# [2] = target: Androgen receptor (Homo sapiens) (UniProt P10275); experiment: qHTS assay to identify small molecule antagonists of the androgen receptor (AR) signaling pathway using the MDA cell line (AID 743042; note: nearly all actives have a fitted effect of over 55% in size; note: potency is the fitted concentration of half-maximal effect)
# In short: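 Antagonist mode: compounds plus R1881 agonist added to MDA-kb2 AR-luc cells, incubated 16 h at 37C. Luciferase reporter luminescence quantified, with multiplexed CellTiter-Fluor readout for cell viability.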
# [3] = target: Nuclear receptor subfamily 1 group I member 2 (Homo sapiens) (UniProt O75469); experiment: CYP3A4 induction through human pregnane X receptor (PXR) by small molecules, qHTS assay (AID 1346984); note: nearly all actives have a fitted effect of over 40% in size; note: potency is the fitted concentration of half-maximal effect
# In short: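 Readings come from a luciferase reporter: DPX-2 cells, which are HepG2 cotransfected with PXR and a CYP3A4-promoter construct, were exposed to test compounds for 24 h at 37C before One-Glo detection.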
# [4] = target: Nuclear receptor subfamily 1 group I member 2 (Homo sapiens) (UniProt O75469); experiment: Human pregnane X receptor (PXR) activation by small molecules, qHTS assay (AID 1346985); note: nearly all actives have a fitted effect of over 40% in size; note: potency is the fitted concentration of half-maximal effect
# In short: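 DPX-2 cells (HepG2 co-transfected with a PXR response element and a CYP3A4-promoter luciferase construct) were seeded at 2,000 per well, rested 5 hr at 37C, then exposed to DMSO-dissolved compounds for 24 hr. Activation was read as luciferase luminescence.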
# [5] = target: Nuclear receptor subfamily 1 group I member 2 (Rattus norvegicus) (UniProt Q9R1A7); experiment: Rat pregnane X receptor (rPXR) activation by small molecules, qHTS assay (AID 1346983); settings: rPXR luciferase reporter cells, One-Glo luminescence, 24 h; max activation: hits give high values; note: nearly all actives have a fitted effect of over 20% in size
# Nuclear receptor subfamily 1 group I member 2 (Rattus norvegicus), sequence (Q9R1A7 whole entry, looked up): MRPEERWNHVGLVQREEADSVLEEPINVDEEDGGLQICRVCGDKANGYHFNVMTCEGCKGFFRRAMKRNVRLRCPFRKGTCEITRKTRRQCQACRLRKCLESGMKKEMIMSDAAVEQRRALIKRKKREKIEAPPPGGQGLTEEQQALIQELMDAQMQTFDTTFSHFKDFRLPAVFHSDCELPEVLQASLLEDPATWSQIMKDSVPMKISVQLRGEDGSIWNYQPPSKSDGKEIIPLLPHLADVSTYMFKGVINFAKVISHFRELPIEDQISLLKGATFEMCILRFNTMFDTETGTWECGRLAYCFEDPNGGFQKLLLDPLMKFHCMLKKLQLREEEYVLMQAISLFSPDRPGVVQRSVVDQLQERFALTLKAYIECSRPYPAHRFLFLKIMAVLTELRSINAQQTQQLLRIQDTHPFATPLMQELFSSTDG
# In short: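 Luminescent readout (One-Glo luciferase, 30 min room temperature) followed 24 hr compound treatment at 37 C of rPXR cells plated 2,000 per well and preincubated 5hr; qHTS format with compounds delivered in DMSO.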
# [6] = target: Glucocorticoid receptor (Homo sapiens) (UniProt P04150); experiment: qHTS assay to identify small molecule antagonists of the glucocorticoid receptor (GR) signaling pathway (AID 720692; active = well fitted inhibition curve with a large enough effect in the signal ratio in the repeat runs, not every such curve was filed as active; the % refers to the signal ratio; note: potency is the fitted concentration of half-maximal effect)
# Glucocorticoid receptor (Homo sapiens), sequence (P04150 whole entry, looked up): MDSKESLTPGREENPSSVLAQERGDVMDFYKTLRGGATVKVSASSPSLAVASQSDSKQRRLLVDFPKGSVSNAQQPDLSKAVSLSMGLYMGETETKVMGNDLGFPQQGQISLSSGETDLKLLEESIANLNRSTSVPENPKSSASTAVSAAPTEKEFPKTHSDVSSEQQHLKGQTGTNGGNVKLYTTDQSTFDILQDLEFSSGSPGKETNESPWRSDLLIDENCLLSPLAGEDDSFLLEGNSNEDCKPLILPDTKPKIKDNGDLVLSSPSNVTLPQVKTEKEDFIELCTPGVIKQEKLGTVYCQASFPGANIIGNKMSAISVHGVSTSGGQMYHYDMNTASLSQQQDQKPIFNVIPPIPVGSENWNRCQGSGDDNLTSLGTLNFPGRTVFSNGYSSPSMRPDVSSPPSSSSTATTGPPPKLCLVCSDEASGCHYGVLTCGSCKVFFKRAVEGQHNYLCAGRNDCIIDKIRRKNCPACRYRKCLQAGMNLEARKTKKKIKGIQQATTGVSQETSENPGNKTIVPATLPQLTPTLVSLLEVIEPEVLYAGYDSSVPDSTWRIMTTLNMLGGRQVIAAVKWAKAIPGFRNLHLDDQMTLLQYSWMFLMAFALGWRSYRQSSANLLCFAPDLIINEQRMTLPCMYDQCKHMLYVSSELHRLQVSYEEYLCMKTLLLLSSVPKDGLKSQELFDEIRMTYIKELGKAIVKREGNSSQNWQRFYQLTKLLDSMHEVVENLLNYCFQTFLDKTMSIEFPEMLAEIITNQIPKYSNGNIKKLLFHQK
# In short: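 Inhibition of glucocorticoid signalling is measured in HeLa cells with a GRE-controlled beta-lactamase reporter; cells are co-treated with compound and 5 nM dexamethasone (final) for 18 h before FRET substrate readout.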
# [7] = target: Androgen receptor (Homo sapiens) (UniProt P10275); experiment: qHTS assay to identify small molecule agonists of the androgen receptor (AR) signaling pathway using the MDA cell line (AID 743040; note: nearly all actives have a fitted effect of over 20% in size; note: potency is the fitted concentration of half-maximal effect)
# In short: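 Cells plated, 5 h at 37C/0% CO2; compound or DMSO pinned; 16 h at 37C; ONE-Glo added; luminescence measured after 30 min at room temperature. Reporter line: MDA-kb2 with MMTV-luciferase responsive to AR and GR.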
# [8] = target: Androgen receptor (Homo sapiens) (UniProt P10275); experiment: qHTS assay to identify small molecule agonists of the androgen receptor (AR) signaling pathway (AID 743036; active = well fitted activation curve with a large enough effect in the signal ratio in the repeat runs, with a control signal flat, not every such curve was filed as active; the % refers to the signal ratio; note: potency is the fitted concentration of half-maximal effect)
# In short: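 HEK293 cells stably carrying a UAS-driven beta-lactamase reporter (GeneBLAzer AR-UAS-bla-GripTite) were plated at 2,000 cells/well, rested 4 h at 37C, then exposed to compounds in DMSO for 16 h. LiveBLAzer B/G FRET substrate was added for 2 h at room temperature; fluorescence read.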
# [9] = qHTS assay for small molecule activators of the heat shock response signaling pathway (AID 743210; active = well fitted activation curve with a large enough effect in the signal ratio in the repeat runs, with a control signal flat, not every such curve was filed as active; the % refers to the signal ratio;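 note: HeLa cells with beta-lactamase reporter driven by heat shock elements; series mostly up to about 63 µM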)
# In short: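 HeLa HSE-bla cells, overnight plating; cpd in DMSO 5 h, 37 C; LiveBLAzer B/G FRET substrate 2.5 h RT; fluorescence intensity read.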
# [10] = Caspase-3/7 induction in HepG2 cells by small molecules, qHTS assay (AID 1346978); note: nearly all actives have a fitted effect of over 15% in size
# In short: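 Caspase-3/7 induction was measured by Caspase-Glo 3/7 luminescence (30 min, room temperature) after a 17 hr compound exposure of wild-type HepG2 cells seeded at 2,000 per well and pre-incubated 5 hr.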
# [11] = target: Acetylcholinesterase (Homo sapiens) (UniProt P22303); experiment: Acetylcholinesterase (AChE) small molecule antagonists: colormetric cell-based qHTS assay (AID 1347395; calls by dose curve; note: potency is the fitted concentration of half-maximal effect; nearly all actives have a fitted effect of over 30% in size)
# Acetylcholinesterase (Homo sapiens), sequence (P22303 whole entry, looked up): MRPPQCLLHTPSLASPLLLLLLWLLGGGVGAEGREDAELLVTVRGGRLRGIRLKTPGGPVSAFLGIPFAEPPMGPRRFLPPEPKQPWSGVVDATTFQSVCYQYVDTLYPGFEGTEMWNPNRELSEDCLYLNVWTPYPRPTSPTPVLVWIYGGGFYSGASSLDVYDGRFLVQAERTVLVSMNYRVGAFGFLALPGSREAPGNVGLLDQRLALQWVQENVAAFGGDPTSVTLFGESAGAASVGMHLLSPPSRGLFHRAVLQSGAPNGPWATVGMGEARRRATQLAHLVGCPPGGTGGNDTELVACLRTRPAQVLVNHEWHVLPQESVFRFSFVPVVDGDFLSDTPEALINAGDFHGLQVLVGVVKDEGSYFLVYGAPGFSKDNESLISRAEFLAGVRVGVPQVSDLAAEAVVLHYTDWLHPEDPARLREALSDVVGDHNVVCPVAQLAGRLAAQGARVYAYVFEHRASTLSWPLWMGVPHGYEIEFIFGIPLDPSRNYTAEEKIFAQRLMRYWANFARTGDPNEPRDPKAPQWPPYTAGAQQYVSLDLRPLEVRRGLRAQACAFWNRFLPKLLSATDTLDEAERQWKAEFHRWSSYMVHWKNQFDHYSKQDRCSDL
# In short: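 SH-SY5Y cells, plated overnight at 37 C, were exposed to compounds for 30 min at 37 C and 5% CO2. Acetylthiocholine plus DTNB was then added, and thiocholine from endogenous AChE was quantified colorimetrically after 90 min at 37 C.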
# [12] = target: Acetylcholinesterase (Homo sapiens) (UniProt P22303); experiment: Acetylcholinesterase (AChE) small molecule antagonists: enzyme-based qHTS assay with human liver microsomes (AID 1347399; calls by dose curve; note: nearly all actives have a fitted effect of over 60% in size); settings: Potency: qHTS inhibition; outcome: qHTS inhibition
# In short: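 Recombinant human AChE (50 mU/mL in the enzyme mix) and human liver microsomes (0.25 mg/mL final) were preincubated with compound and NADPH (0.25 mg/mL final) for 30 min at 37 C. Acetylthiocholine/DTNB was then added; thiocholine was read colorimetrically after 10 min at room temperature.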
structure (smiles),measurement,setting,value
C[C@]12CC[C@H](O)C[C@H]1CC[C@@H]1[C@@H]2CC[C@]2(C)[C@@H](c3ccc(=O)oc3)C[C@H]3O[C@]132,Potency,[1],6.01 µM (active)
same,Potency,[2],21.1 µM (active)
same,Potency,[3],5.01 µM (active)
same,Potency,[4],3.98 µM (active)
Cc1nnc2n1-c1ccc(Cl)cc1C(c1ccccc1Cl)=NC2,max activation,[5],3.04%
same,Potency,[3],inactive
C/C=C(\CC)C(=O)NC(N)=O,Potency,[6],inactive
c1csc(C2(N3CCCCC3)CCCCC2)c1,max activation,[5],-0.931%
same,Potency,[3],inactive
CCNC1(c2cccs2)CCCCC1=O (stereo not drawn),Potency,[6],inactive
Oc1cccc[c]1[Hg][Cl],Potency,[1],6.74 µM (active)
same,Potency,[7],inactive
same,Potency,[2],4.22 µM (active)
same,max activation,[5],-19.4%
same,Potency,[3],inactive
O=C1CN=C(c2ccccc2)c2cc(Cl)ccc2N1,Potency,[6],23.9 µM (active)
CCN(CC)C(=O)N[C@H]1C[C@@H]2c3cccc4[nH]cc(c34)C[C@H]2N(C)C1,Potency,[1],inactive
same,Potency,[8],inactive
same,Potency,[7],inactive
same,Potency,[2],inactive
same,max activation,[5],-1.74%
same,Potency,[4],25.1 µM (active)
CCN1C[C@]2(COC)[C@H](O)C[C@H](OC)[C@@]34[C@@H]5C[C@@]6(O)[C@H](OC(=O)c7ccccc7)[C@@H]5[C@@](OC(C)=O)([C@@H]([C@H](OC)[C@H]23)[C@@H]14)[C@@H](O)[C@@H]6OC,max activation,[5],-1.75%
same,Potency,[4],inactive
CCC1(c2ccccc2)C(=O)NC(=O)N(C(=O)c2ccccc2)C1=O (stereo not drawn),Potency,[6],inactive
same,max activation,[5],-3.53%
same,Potency,[3],28.2 µM (active)
Oc1ccc2c3c1O[C@H]1[C@@H](O)CC[C@@]4(O)[C@@H](C2)N(CC2CCC2)CC[C@]314,Potency,[6],inactive
same,Potency,[2],inactive
same,max activation,[5],-0.605%
same,Potency,[4],inactive
CCC1C(C)=NN=C(c2ccc(OC)c(OC)c2)c2cc(OC)c(OC)cc21 (stereo not drawn),max activation,[5],-0.64%
same,Potency,[3],inactive
C[C@]12CC[C@@H]3c4ccc(OC(=O)N(CCCl)CCCl)cc4CC[C@H]3[C@@H]1CC[C@@H]2OP(=O)(O)O,Potency,[6],inactive
same,Potency,[1],10.7 µM (active) and 19 µM (active)
same,Potency,[7],5.31 µM (active) and 10.6 µM (active)
same,Potency,[2],inactive
Clc1ccc(C(Cn2ccnc2)OCc2csc3c(Cl)cccc23)c(Cl)c1 (stereo not drawn),Potency,[6],inactive
same,Potency,[7],inactive
same,Potency,[3],3.98 µM (active)
O=C(NC(=O)c1c(F)cccc1F)Nc1ccc(Cl)c(Oc2ncc(C(F)(F)F)cc2Cl)c1,Potency,[3],inactive
same,Potency,[4],inactive
C[C@@H](Cc1ccccc1)NCCC(c1ccccc1)c1ccccc1,Potency,[3],12.6 µM (active)
CCC/C=C/C=C/C(=O)O[C@H]1/C(=C/C(=O)OC)C[C@H]2C[C@H]([C@@H](C)O)OC(=O)C[C@H](O)C[C@@H]3C[C@H](OC(C)=O)C(C)(C)[C@](O)(C[C@@H]4C/C(=C/C(=O)OC)C[C@H](/C=C/C(C)(C)[C@]1(O)O2)O4)O3,Potency,[6],inactive
same,max activation,[5],2.43%
Cc1cc(C)cc(C(=O)OC2C[C@H]3CC[C@@H](C2)N3C)c1 (stereo partly drawn),max activation,[5],-1.64%
O=C1Nc2ccc(Cl)cc2C(c2ccccc2Cl)=NC1O (stereo not drawn),Potency,[6],inactive
same,Potency,[1],inactive
same,Potency,[8],inactive
same,Potency,[7],inactive
same,max activation,[5],-2.09%
same,Potency,[4],inactive
CN1C(=O)CC(=O)N(c2ccccc2)c2cc(Cl)ccc21,Potency,[6],inactive
same,Potency,[3],inactive
CN(C)CCCCCCN(C)C (tested in a mixture with another compound),Potency,[6],inactive
same,max activation,[5],-5.32%
O=C1C=C2C=C[C@@H]3C[C@@]2(O1)[C@H]1CCCCN31,Potency,[6],4.25 µM (active)
same,max activation,[5],-20.5%
same,Potency,[3],inactive
c1ccc(C2(N3CCCC3)CCCCC2)cc1,Potency,[3],1.58 µM (active)
same,Potency,[4],5.01 µM (active)
[H+].[H+].[Hg+2].[O-]B([O-])[O-].[c-]1ccccc1,max activation,[5],-22%
same,Potency,[3],inactive
CN[C@]1(c2ccccc2Cl)CCCCC1=O,Potency,[6],inactive
Cc1nnc2n1-c1ccc(Cl)cc1C(c1ccccc1)=NC2,Potency,[6],6.01 µM (active)
same,max activation,[5],-0.769%
same,Potency,[3],inactive
C=CCC1([C@@H](C)CCC)C(=O)NC(=O)NC1=O,Potency,[6],inactive
O=c1ccc2cc(O[C@@H]3O[C@H](CO)[C@@H](O)[C@H](O)[C@H]3O)c(O)cc2o1,Potency,[8],9.1 µM (active)
same,Potency,[7],inactive
same,Potency,[2],inactive
C#CCN1CC(=O)N(COC(=O)C2C(C=C(C)C)C2(C)C)C1=O (stereo not drawn),Potency,[6],inactive
same,max activation,[5],7.13%
same,Potency,[4],inactive
N#CC(C#N)=Cc1cc(O)c(O)c(O)c1,Potency,[7],inactive
same,Potency,[2],inactive
CC[C@H]1[C@@H]2C[C@H]3[C@@H]4N(C)c5ccccc5[C@]45C[C@@H](C2[C@H]5O)N3[C@@H]1O (stereo partly drawn),Potency,[6],inactive
same,max activation,[5],0.0648%
CNC1(c2ccccc2Cl)CCCCC1=O (stereo not drawn),Potency,[6],inactive
same,max activation,[5],-2.7% and 3.43%
O=C1OC2(c3cc(Br)c(O)cc3Oc3c2cc(Br)c(O)[c]3[Hg])c2ccccc21 (stereo not drawn),Potency,[6],inactive
same,Potency,[3],inactive
same,Potency,[4],inactive
C[C@@H]1[C@@H]2Cc3ccc(O)cc3[C@@]1(C)CCN2CC1CC1,Potency,[6],inactive
same,Potency,[1],inactive
same,Potency,[8],inactive
same,Potency,[7],inactive
same,Potency,[2],inactive
C[N+](C)(C)CCCCCCCCCC[N+](C)(C)C,Potency,[6],inactive
same,Potency,[9],inactive
same,Potency,[10],inactive
same,Potency,[11],15.5 µM (active)
same,Potency,[12],inactive
